Measured values from PubChem BioAssay AID602399 (Sanford-Burnham Center for Chemical Genomics, 2012).
Out of some 360,000 compounds screened, about 2,800 (0.78%) were called active. Rule as the data show it: active = inhibition above about 26%; inactive = the rest. The list comes from a sample in which actives are over-represented; it also holds similar structures and randomly drawn compounds.

Tested on: Nicotinate-nucleotide adenylyltransferase NadD (Staphylococcus aureus N315)
Assay: inhibitors of S. aureus NadD, primary screen, biochemical, colorimetric, uHTS (AID 602399)
Conditions: purified NadD enzyme, colorimetric absorbance read-out; at 20 µM; stronger effect = higher value

| SMILES | inhibition |
| --- | --- |
| CCOC(=O)C1=CCC(c2ccc(F)cc2)N(S(=O)(=O)c2ccc(C)cc2)C1 (stereo unspecified) | -6.49% (inactive) |
| COC(=O)c1ccccc1NC(=O)C1CCN(C(=O)N2CCOc3ccccc32)CC1 | -4.87% (inactive) |
| Cc1ccc(NS(=O)(=O)c2ccc(N/N=C/c3ccccc3OCC(=O)O)c([N+](=O)[O-])c2)c(C)c1 | 37.4% (active) |
| COc1cccc(C(O)c2nc(-c3ccc(C)c(C)c3)cs2)c1 (stereo unspecified) | -4.75% (inactive) |
| COc1ccc(-n2c(-c3ccc(Cl)cc3)n[nH]c2=S)c(OC)c1 | 5.69% (inactive) |
| Clc1cccc(N=C2NN=C(c3ccc4c(c3)OCCO4)CS2)c1 | 31% (active) |
| N#CC1=C(N)Oc2c(sc3ccccc23)C1c1ccco1 (stereo unspecified) | 33.4% (active) |
| CN(C)S(=O)(=O)c1ccc(N/C=C(\[N+](=O)[O-])S(=O)(=O)c2ccccc2)cc1 | -3.76% (inactive) |
| Cn1c2ccccc2c(=O)c2c(=O)n(Cc3ccco3)c(COc3ccccc3)nc21 | 42.5% (active) |
| CC(=O)Nc1cccc(C(=O)OCC(=O)c2ccc3c(c2)OCO3)c1 | -7.21% (inactive) |
| Cc1cc(Cl)ccc1NNC(=O)c1snnc1C | 1.86% (inactive) |
| O=C(NCC1CCCCC1)NCC1CCCCC1 | 2.72% (inactive) |
| COc1cc(/C=C2\SC(=S)N(Nc3ncc(C(F)(F)F)cc3Cl)C2=O)cc(OC)c1OC | 31.2% (active) |
| CCCc1cc(=O)[nH]c(SCC(=O)Nc2sc3c(c2C#N)CCCC3)n1 | 0.874% (inactive) |
| CCCCCCc1cc2cc(-c3nnc(-c4ccccc4)o3)c(=O)oc2cc1O | 87.5% (active) |
| CCOc1ccc(S(=O)(=O)N(CC(=O)NCC(F)(F)F)Cc2ccco2)cc1 | -2.92% (inactive) |
| Cc1ccn2c(-c3csc(Nc4ccc(C(=O)O)cc4)n3)c(C)nc2c1 | -7.16% (inactive) |
| CCOC(=O)c1ccccc1N1C(=O)C2Sc3[nH]c(=O)sc3C(/C=C/c3ccccc3)C2C1=O (stereo unspecified) | 42.2% (active) |
| Cc1cccc(CCNS(=O)(=O)c2ccc3c(c2)NC(=O)CO3)c1 | -0.563% (inactive) |

| SMILES | inhibition |
| --- | --- |
| COc1ccc2[nH]c(=O)c(CN(Cc3nnnn3CCc3ccccc3)CC3CCCO3)cc2c1 (stereo unspecified) | 14.2% (inactive) |
| COc1ccc(-c2ccc3[nH]c4c(c3c2)CCN2C[C@H]3[C@H](C)ON(C)[C@H]3C[C@@H]42)cc1 | -7.97% (inactive) |
| O=C(COC(=O)/C=C/c1cccc(Cl)c1)NCCc1ccccc1 | -11.9% (inactive) |
| COC(=O)CCCC1=CC2=CC(=O)C(C)(OC(=O)c3cccs3)C(=O)C2=CN1c1cccc(C#N)c1 (stereo unspecified) | 10.8% (inactive) |
| COCCCn1c(=O)/c(=C/c2ccccc2OC(C)C)s/c1=C(\C#N)C(=O)Nc1ccc(C(=O)O)cc1 | 32% (active) |
| COc1cc(C(=O)Nn2c(O)c(C3=c4ccccc4=NC3=O)sc2=S)ccc1O | 9.44% (inactive) |
| CCOc1ccc(CCN2C(=S)N([C@@H](CC(C)C)CN3CCC[C@@H]3CN3C(=S)NC[C@@H]3Cc3ccc(O)cc3)C[C@@H]2CC(C)C)cc1 | 26.6% (inactive) |
| FC(F)(F)C1CCCN(c2nsc3ccccc23)C1 (stereo unspecified) | 34.7% (active) |
| CCC(=O)Nc1ccc2c(c1)nc(CCN1CCN(c3ccccn3)CC1)n2C | -0.459% (inactive) |
| COCCNC(=O)C(c1ccc(C)cc1)N(C(=O)CCC(=O)Nc1ccccn1)c1cccc(C)c1 (stereo unspecified) | -8.33% (inactive) |
| Cn1c(CCN2CCCCCC2)nc2cc(NC(=O)Nc3ccccc3)ccc21 | 31.5% (active) |
| Cc1ccc(-n2c(=O)cc(N3CCN(Cc4ccccc4)CC3)[nH]c2=O)cc1 | 4.3% (inactive) |
| COc1ccc(CC(=O)Nc2sc(Cc3ccccc3)c(C)c2C(N)=O)cc1 | -6.77% (inactive) |
| CCOC(=O)c1ccn(S(=O)(=O)c2ccc(C)cc2)c1-c1ccccc1 | -0.973% (inactive) |
| Cc1ccc(C(=O)COC(=O)c2cccc(N3C(=O)c4c(C)nc5ccccc5c4C3=O)c2)cc1C | 29.7% (active) |
| O=C(CSc1nc(C2CC2)nc2ccccc12)Nc1cccc(O)c1 | 4.64% (inactive) |
| CCOc1ccc(NC(=O)CCNC(=O)c2ccc(Br)cc2)cc1 | -10.7% (inactive) |
| CCOc1cc(/C=N/NC(=O)c2c(C)nc3ccc(Cl)cn23)ccc1O | -0.152% (inactive) |
| O=C(Nc1ccc(OCCO)cc1)c1csc([C@H]2C[C@H](O)[C@@H](CO)O2)n1 | -8.65% (inactive) |

| SMILES | inhibition |
| --- | --- |
| COc1cc(/C=C2\C(=N)N3N=C(CC(=O)N4CCOCC4)SC3=NC2=O)cc(OC)c1OC | -3.62% (inactive) |
| O=C(CCN1CCCCC1)N=Nc1c(O)[nH]c2ccccc12 | -5.32% (inactive) |
| Cc1ccc(S(=O)(=O)NCC(=O)N(CC(=O)NC(C)(C)C)Cc2cccs2)cc1 | -3.65% (inactive) |
| CCOc1ccccc1Nc1nnc(SCc2ccc(C(=O)OC)o2)s1 | -2.72% (inactive) |
| CCNC(=O)Nc1ccc(S(=O)(=O)Nc2cnc(C)nc2C)cc1 | 4.03% (inactive) |
| O=C(NCC(=O)N1CCN(c2ccccc2O)CC1)c1ccc2ccccc2c1 | 31.5% (active) |
| Cc1ccc(Cc2nnc(SCC(=O)Nc3ccccc3C)[nH]c2=O)cc1 | 2.18% (inactive) |
| Cc1c2cnn(CC(=O)NCc3ccccn3)c(=O)c2c(C)n1Cc1ccc(Cl)cc1 | 0.351% (inactive) |
| CN(C)c1ccnc(Oc2ccc(F)cc2)c1C#N | 0.732% (inactive) |
| Cc1noc(/C=C/c2ccco2)c1S(=O)(=O)N1CCC(C(=O)Nc2ccc(Cl)cn2)CC1 | 16.8% (inactive) |
| CC(=O)C1=C(C)NC(C)=C(C(C)=O)C1c1cn(-c2ccccc2)nc1-c1cccs1 | 11.6% (inactive) |
| Cc1cc(N=Nc2ccc3ccccc3c2)ccc1O | -20.6% (inactive) |
| COc1ccc(Br)cc1/C=N/Nc1ccc(S(=O)(=O)Nc2ccccc2C(=O)O)cc1[N+](=O)[O-] | 37.4% (active) |
| COCCNC(=O)/C(C#N)=C/c1cccc(OCc2ccccc2)c1 | -8.65% (inactive) |
| CCNc1nc(SCCOc2ccccc2)nc(N(C)C)n1 | -6.51% (inactive) |
| COc1ccc(S(=O)(=O)NCc2cccnc2)cc1NC(=O)c1ccc(C)cc1 | -1.72% (inactive) |
| COc1ccc(NS(=O)(=O)c2ccc(O)c(C(=O)OCC(=O)NC3CCCCC3)c2)cc1 | -4.71% (inactive) |
| COc1ccc2c(-c3ccccc3)cc(SCC(=O)N(C)C3CCS(=O)(=O)C3)nc2c1 (stereo unspecified) | -1.73% (inactive) |
